PubChem BioAssay

Test: A549 cell viability effects, profiling panel, calcein-AM fluorescence, 48 h, basal (AID 1162); further: test concentration not given here
Settings: higher = more signal

Compound | z-score
CO[C@H]1O[C@H](CO)[C@@H](OC(=O)Nc2ccc(C(F)(F)F)cc2)[C@H](OC(=O)Nc2ccc3c(c2)OCO3)[C@@H]1OC(=O)Nc1ccc2c(c1)OCO2 | -0.903
COCCOC(=O)N1C(=O)[C@@]2(c3cc(C#Cc4ccc(OC)cc4)ccc31)[C@H](c1ccc(O)cc1)N1[C@H](c3ccccc3)[C@H](c3ccccc3)OC(=O)[C@H]1[C@@H]2C(=O)N1CCc2cc(OC)c(OC)cc2C1 | -0.548
CCC(CC)C(O)C1C=CC2C(=O)NC(=O)C2N1Nc1ccccn1 (stereo not given) | -0.651
CN1C(=O)C2C=CC(C(O)C3CC=CCC3)N(N(c3ccccc3)c3ccccc3)C2C1=O (stereo not given) | -0.0631
COc1cc2c(cc1OC)CN(C(=O)[C@H]1[C@@H]3C(=O)O[C@@H](c4ccccc4)[C@@H](c4ccccc4)N3[C@@H](c3ccc(O)cc3)[C@]13C(=O)Nc1ccc(C#CCCO)cc13)CC2 | 0.0351
CCN(CC)c1ccc(N2CC=CC34O[C@@H]5C=CCCOC(=O)C5[C@H]3C(=O)N(CCCCCCO)[C@@H]4C2=O)cc1 (stereo not given in full) | 0.75
Cc1ccc(S[C@]2(C(=O)O)CC(=O)N(C(C)C)[C@@H]2c2ccc(CO)cc2I)cc1 | 2.14
C=CCNC(=O)[C@H]1[C@@H]2C(=O)O[C@@H](c3ccccc3)[C@@H](c3ccccc3)N2[C@@H](c2ccccc2OCCO)[C@]12C(=O)Nc1ccc(C#CCCO)cc12 | 0.126
C=C(CC1([C@@H](NP(=O)(c2ccccc2)c2ccccc2)[C@H]2C[C@@H]2CCCC)CC1)c1ccccc1 | -0.665
O=C1C[C@@](C(=O)NCCN2CCOCC2)(c2ccc([N+](=O)[O-])cc2)[C@@H](c2ccc(CO)cc2)N1CC12CC3CC(CC(C3)C1)C2 | -2.97
